Experimental findings from PubChem BioAssay are described below.

The nature of assay [1]: optical density shifts of acrAB sulA E. coli – strain DRC41, OD650, 48 h, E. coli filamentation inducer project, primary screen (AID 1152).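 Also: E. coli MC1000 strain DRC41 lacking acrAB efflux pump and sulA.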 As to conditions: higher = more signal, called active from +8 up or from −8 down.
Assay [2] can be described thus: probe aLefty1 binding on compound microarray – biochemical, small-molecule microarray, 635/667 nm fluorescence, primary screen (AID 1153).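 Also: score merges spot fluorescence with signal-to-noise ratio from the scanned slide images.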 As to conditions: higher = more signal.
Assay [3] is described as follows: plasmodial surface anion channel blockers, osmotic lysis – cell-based, P. falciparum Indochina, OD700, 1 h, primary screen (AID 1154). As to conditions: P. falciparum Indochina infected RBC osmotic lysis, higher = more signal, called active from +8 up or from −8 down.
Assay [4] in a line: plasmodial surface anion channel blockers, osmotic lysis – cell-based, P. falciparum Indochina, OD700, 2 h, primary screen (AID 1155).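 Also: lysis reports solute entry through the parasite surface anion channel PSAC.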 As to conditions: P. falciparum Indochina infected erythrocytes, higher = more signal, called active from +8 up or from −8 down.
Assay [5] can be described thus: changes in parasitized red cell lysis, either direction – P. falciparum Indochina, OD700, 3 h, PSAC antagonist project, primary screen (AID 1156). As to conditions: P. falciparum-infected erythrocytes, osmotic lysis, higher = more signal, called active from +8 up or from −8 down.
Assay [6] is described as follows: plasmodial surface anion channel blockers, osmotic lysis – cell-based, P. falciparum Indochina, OD700, 18 h, primary screen (AID 1157). As to conditions: P. falciparum Indochina infected erythrocytes, osmotic lysis OD700, 18 h; higher = more signal, called active from +8 up or from −8 down.
Assay [7] in a line: S6 kinase pathway phospho-S6 level changes – cell-based, A549, cytoblot, luminescence, serum-stimulated, primary screen (AID 1158).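 Also: serum-stimulated A549 lung adenocarcinoma cells; signal is phosphorylated S6 detected by cytoblot immunostaining with HRP secondary.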 As to conditions: 5 h, higher = more signal.
Assay [8] concerns the target NADPH oxidase 2 (Homo sapiens) (UniProt P04839). As to the kind of experiment: compounds shifting NOX2 Amplex Red fluorescence – cell-based, HEK293-NOX2, PMA-stimulated, NOX inhibitor project, primary screen (AID 1159). Also: test concentration not given here. As to conditions: 45 min, higher = more signal, called active from +8 up or from −8 down.
Assay [9] concerns the target NADPH oxidase 4 (Homo sapiens) (UniProt Q9NPH5). As to the kind of experiment: compounds shifting NOX4 Amplex Red fluorescence – cell-based, HEK293-NOX4, tetracycline-induced, NOX inhibitor project, primary screen (AID 1160). As to conditions: HEK293-NOX4, Amplex Red H2O2 fluorescence, 45 min; higher = more signal, called active from +8 up or from −8 down.
Assay [10] deals with NADPH oxidase 5 (Homo sapiens) (UniProt Q96PH1). Put plainly: compounds shifting NOX5 Amplex Red fluorescence – cell-based, HEK293-NOX5, NOX inhibitor project, primary screen (AID 1161). As to conditions: HEK293-NOX5, ionomycin, 45 min, higher = more signal.
NADPH oxidase 5 (Homo sapiens), sequence (Q96PH1 whole entry, looked up): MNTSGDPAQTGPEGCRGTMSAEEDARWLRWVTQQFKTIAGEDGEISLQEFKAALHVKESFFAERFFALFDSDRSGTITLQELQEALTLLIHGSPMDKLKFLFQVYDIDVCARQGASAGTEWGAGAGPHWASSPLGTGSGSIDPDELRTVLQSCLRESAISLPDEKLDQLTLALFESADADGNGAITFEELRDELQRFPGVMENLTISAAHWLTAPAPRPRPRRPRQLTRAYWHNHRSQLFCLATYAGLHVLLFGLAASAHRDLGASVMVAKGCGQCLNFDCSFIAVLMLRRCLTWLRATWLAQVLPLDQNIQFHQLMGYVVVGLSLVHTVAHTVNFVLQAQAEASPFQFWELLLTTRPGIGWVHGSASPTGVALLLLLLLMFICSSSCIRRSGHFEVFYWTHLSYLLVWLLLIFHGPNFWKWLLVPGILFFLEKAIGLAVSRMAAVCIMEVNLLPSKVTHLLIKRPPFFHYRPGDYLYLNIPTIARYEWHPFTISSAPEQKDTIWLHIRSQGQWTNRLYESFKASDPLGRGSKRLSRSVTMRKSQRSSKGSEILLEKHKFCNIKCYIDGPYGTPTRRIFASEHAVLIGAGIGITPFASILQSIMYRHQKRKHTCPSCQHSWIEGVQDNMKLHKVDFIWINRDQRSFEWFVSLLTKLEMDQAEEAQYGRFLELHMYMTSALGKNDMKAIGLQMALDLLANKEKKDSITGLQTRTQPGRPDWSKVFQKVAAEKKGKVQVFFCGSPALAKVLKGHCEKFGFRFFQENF

The source made the active and inactive calls.

NADPH oxidase 2 (Homo sapiens), sequence (P04839 whole entry, looked up): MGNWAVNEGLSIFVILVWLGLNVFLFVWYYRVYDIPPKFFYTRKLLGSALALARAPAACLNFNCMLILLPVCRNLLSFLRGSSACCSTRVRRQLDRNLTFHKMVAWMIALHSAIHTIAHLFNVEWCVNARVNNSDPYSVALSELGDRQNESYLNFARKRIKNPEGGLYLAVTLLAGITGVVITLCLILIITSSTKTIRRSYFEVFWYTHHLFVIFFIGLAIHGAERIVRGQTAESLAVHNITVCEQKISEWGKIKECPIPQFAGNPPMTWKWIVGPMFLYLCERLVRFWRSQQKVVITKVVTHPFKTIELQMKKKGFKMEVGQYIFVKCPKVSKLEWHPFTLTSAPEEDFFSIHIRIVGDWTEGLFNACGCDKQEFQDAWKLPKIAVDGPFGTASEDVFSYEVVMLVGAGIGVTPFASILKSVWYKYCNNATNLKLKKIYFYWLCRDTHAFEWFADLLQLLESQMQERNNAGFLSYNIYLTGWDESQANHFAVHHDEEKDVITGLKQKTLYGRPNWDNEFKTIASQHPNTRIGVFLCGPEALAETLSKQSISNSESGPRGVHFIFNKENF
NADPH oxidase 4 (Homo sapiens), sequence (Q9NPH5 whole entry, looked up): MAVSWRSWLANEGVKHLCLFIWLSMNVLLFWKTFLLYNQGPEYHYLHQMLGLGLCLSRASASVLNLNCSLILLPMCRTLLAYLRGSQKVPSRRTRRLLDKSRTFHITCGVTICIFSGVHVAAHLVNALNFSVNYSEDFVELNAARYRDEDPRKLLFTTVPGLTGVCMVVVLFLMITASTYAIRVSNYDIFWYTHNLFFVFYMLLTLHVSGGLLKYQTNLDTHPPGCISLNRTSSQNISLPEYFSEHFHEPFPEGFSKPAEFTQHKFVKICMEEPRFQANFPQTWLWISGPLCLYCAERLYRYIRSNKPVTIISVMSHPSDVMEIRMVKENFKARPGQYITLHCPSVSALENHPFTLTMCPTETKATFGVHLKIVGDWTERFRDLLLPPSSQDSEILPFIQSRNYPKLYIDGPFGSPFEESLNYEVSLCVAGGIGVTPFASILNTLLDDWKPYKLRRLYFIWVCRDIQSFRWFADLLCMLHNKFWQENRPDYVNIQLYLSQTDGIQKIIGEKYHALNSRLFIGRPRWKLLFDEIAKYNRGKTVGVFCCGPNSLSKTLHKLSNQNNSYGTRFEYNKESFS

`COCCn1c(C(=O)N2CCCC2)cc2c1C[C@H]1CN(C(=O)c3ccccc3)[C@@](Cc3ccc(F)cc3)(C(=O)OC)[C@@H]21`: the z-score in assay [1] is -1.33 (inactive); in [3], 1.15 (inactive); in assay [4] it was 0.137 (inactive); in assay [5], 2.62 (inactive); in assay [6], 0.642 (inactive); in assay [7], -0.0267. Also, the figures for the z-score in assay [8], in [9] and in [10] were 0.236 (inactive), 0.191 (inactive) and -4.43, respectively. Moreover, the composite z-score in assay [2] is 0.237.
On to `C=CCOC(=O)[C@H]1[C@@H]2C(=O)O[C@@H](c3ccccc3)[C@@H](c3ccccc3)N2[C@@H](c2ccc(OCCOC(=O)[C@@H]3C[C@@H]4C(=O)N5CCC[C@H]5C(=O)N4[C@@H]3c3cccc(OCCO)c3)cc2)[C@]12C(=O)Nc1ccccc12`, for which the z-score is -0.152 (inactive) in assay [1]; 3.47 (inactive) in [3]; 1.16 (inactive) in assay [4]; 3.5 (inactive) in assay [5]; 0.671 (inactive) in assay [6]; 0.605 in [7]. Besides, the z-score was 2.26 (inactive) in assay [8], 0.917 (inactive) in assay [9] and 0.15 in assay [10]. In assay [2], the composite z-score was found to be 0.603.
For the compound `COC(=O)[C@@]1(Cc2ccc(F)cc2)[C@H]2c3cc(C(=O)N(C)C)n(Cc4nc5ccccc5[nH]4)c3C[C@H]2CN1C(=O)c1ccccc1`, the z-score in assay [1] is -0.827 (inactive); in assay [3], 20.5 (active); in assay [4], 3.05 (inactive); in assay [5], 1.13 (inactive); in assay [6], 0.91 (inactive); in assay [7] it was -0.377. For the same compound, the z-score is -0.0764 (inactive) in [8], 0.32 (inactive) in assay [9] and -2.06 in assay [10]. This compound also registered a composite z-score in assay [2] of -0.0297.
Regarding `C=C(/C(=C/C[C@@H](OC(C)=O)c1ccc(OCCO)cc1)c1cnc2ccccc2c1)C(C)C`, the z-score in assay [1] is 1.14 (inactive); in assay [3], 15.4 (active); in assay [4], 2.26 (inactive); in [5], 1.79 (inactive); in [6] it was 0.97 (inactive); in assay [7] it was 0.853. Moreover, the z-score is -2.99 (inactive) in assay [8], -0.926 (inactive) in [9] and -2.24 in assay [10]. Moreover, the composite z-score in assay [2] was -0.342.
`C=CCOC(=O)[C@@H]1[C@H]2C(=O)O[C@H](c3ccccc3)[C@H](c3ccccc3)N2[C@H](c2ccc(OCCOC(=O)[C@@H]3C[C@@H]4C(=O)N[C@@H](CCCCN(C)C)C(=O)N4[C@@H]3c3ccc(O)cc3)cc2)[C@@]12C(=O)Nc1ccc(I)cc12`: the z-score in assay [1] was -0.193 (inactive); in [3] it was -1.43 (inactive); in assay [4], 0.997 (inactive); in [5], 3.77 (inactive); in [6], 0.374 (inactive); in assay [7], -0.381. For the same compound, the z-score was 1.36 (inactive) in [8], 0.636 (inactive) in [9] and 0.167 in assay [10]. For the same compound, in [2], the composite z-score is -0.012.
For `C[C@@H]1ON(c2cccc(C(=O)OC(C)(C)C)c2)[C@H](c2ccc(Br)cc2)[C@H]1C(=O)N1C(=O)OC[C@H]1Cc1ccccc1`, the z-score is -0.46 (inactive) in [1]; -0.351 (inactive) in assay [3]; 0.488 (inactive) in [4]; -0.611 (inactive) in assay [5]; 0.011 (inactive) in assay [6]; 0.217 in assay [7]. Moreover, the results for the z-score in [8], in assay [9] and in assay [10] were -1.01 (inactive), -0.079 (inactive) and -0.0305, respectively. Moreover, in assay [2], the composite z-score worked out at 0.2.
Turning to `CN1C(=O)C2C=CC(C(O)c3cccs3)N(Nc3ccccc3)C2C1=O` (stereo not given), the z-score was -1.6 (inactive) in assay [1]; -0.203 (inactive) in [3]; 0.65 (inactive) in assay [4]; -0.109 (inactive) in assay [5]; 0.731 (inactive) in [6]; -1.19 in assay [7]. The z-score in assay [8] was -2 (inactive); in assay [9], -4.89 (inactive); in assay [10], -3.11. In addition, the composite z-score in assay [2] worked out at 0.206.
As to `CCN(CC)c1ccc(N2CC=CC34O[C@@H]5/C=C\CCCOC(=O)C5[C@H]3C(=O)N(CCO)[C@@H]4C2=O)cc1` (stereo not given in full), the z-score is -0.0626 (inactive) in assay [1]; 0.897 (inactive) in assay [3]; 0.175 (inactive) in assay [4]; 0.227 (inactive) in [5]; 0.041 (inactive) in assay [6]; -0.155 in [7]. The z-score is -0.401 (inactive) in assay [8], -0.72 (inactive) in assay [9] and 0.733 in assay [10]. Also, the composite z-score in assay [2] came to 0.0999.
As to `CC(C)N1C(=O)[C@@]2(Cc3ccccc31)c1ccccc1C(=O)N(C1CCCCC1)[C@H]2c1ccc(CO)cc1`, the z-score in assay [1] is 0.04 (inactive); in [3] it was 0.206 (inactive); in [4] it was 0.195 (inactive); in [5], 0.516 (inactive); in assay [6], 0.378 (inactive); in assay [7], 0.0252. The values for the z-score in assay [8], in assay [9] and in assay [10] were 0.111 (inactive), 0.217 (inactive) and -0.638, respectively. The compound further showed a composite z-score in [2] of -0.101.
Consider `Cc1ccc(S[C@]2(C(=O)NCCN3CCOCC3)CC(=O)N(Cc3ccccc3)[C@@H]2c2ccc(CO)cc2I)cc1`, for which the z-score is 0.434 (inactive) in [1]; 8.54 (active) in assay [3]; 0.37 (inactive) in assay [4]; 1.13 (inactive) in assay [5]; -1.19 (inactive) in assay [6]; 2.42 in [7]. Also, the z-score in assay [8] was 1.99 (inactive); in [9] it was -2.89 (inactive); in assay [10], 0.422. The compound also had a composite z-score in [2] of 0.0752.
Consider `COCCOC(=O)N1C(=O)[C@@]2(c3ccccc31)[C@H](c1ccccc1OCCO)N1[C@H](c3ccccc3)[C@H](c3ccccc3)OC(=O)[C@H]1[C@@H]2C(=O)Nc1nc2ccccc2s1`, for which the z-score in [1] was 1.57 (inactive); in assay [3], 3.27 (inactive); in [4] it was 2.77 (inactive); in assay [5], 1.37 (inactive); in assay [6] it was 1.84 (inactive); in assay [7], 0.59. Further, the results for the z-score in assay [8], in assay [9] and in [10] were 1.39 (inactive), 1.41 (inactive) and 0.676, respectively. This compound also registered a composite z-score in [2] of 0.523.
Consider `COc1ccc(C(=O)Nc2ccc(CN3C(=O)[C@@]4(O[C@@H](CCO)[C@H]([Si](C)(C)c5ccc(OC)cc5)[C@H]4C)c4ccccc43)cc2)cc1`, for which the z-score is -1.11 (inactive) in [1]; 25.1 (active) in assay [3]; 13.2 (active) in assay [4]; 1.6 (inactive) in assay [5]; 1.75 (inactive) in assay [6]; -0.483 in assay [7]. The z-score was -6.53 (inactive) in assay [8], -2.48 (inactive) in [9] and -0.954 in [10]. The composite z-score in assay [2] is 0.155.
Regarding `C=CC[C@@]1(C(=O)N(C)C)N=C(c2ccc(OCCCO)cc2)O[C@@H]1c1ccccc1N=[N+]=[N-]`, the z-score in assay [1] is 0.722 (inactive); in assay [3], 33 (active); in [4] it was 28.9 (active); in [5] it was 3.29 (inactive); in assay [6], 8.39 (active); in assay [7], -0.195. In addition, the values for the z-score in [8], in [9] and in [10] were -1.12 (inactive), 0.475 (inactive) and 0.446, respectively. The same compound returned a composite z-score in [2] of 0.57.
